Holding throughout (experiment): NCI-60 one-dose screen, 48 h (100 = growth as untreated, 0 = no growth, -100 = all killed)
One experiment concerns SR leukemia. The note with it: 10 µM unless noted.
A further experiment has as its system RPMI-8226 leukemia. The settings on record: 10 µM.
The subject of a further experiment is OVCAR-8 ovarian. The note with it: 10 µM unless noted.
The test system of a further experiment is OVCAR-5 ovarian. The settings on record: 10 µM unless noted.
Another experiment concerns OVCAR-4 ovarian. The note with it: 10 µM unless noted.
The subject of a further experiment is SK-OV-3 ovarian. The settings on record: 10 µM.
The subject of a further experiment is IGROV1 ovarian. The settings on record: 10 µM unless noted.
The test system of the next experiment is OVCAR-3 ovarian. The note with it: 10 µM unless noted.
A further experiment deals with HS 578T breast. The note with it: 10 µM unless noted.
The test system of the next experiment is NCI/ADR-RES ovarian. The settings on record: 10 µM unless noted.
A further experiment has as its system T-47D breast. The note with it: 10 µM.
In another experiment the test system is BT-549 breast. The settings on record: 10 µM unless noted.
For another experiment, the system named is MDA-MB-435 melanoma. The settings on record: 10 µM unless noted.
A further experiment relates to SW-620 colon. The settings on record: 10 µM unless noted.
The next experiment relates to MCF7 breast. The settings on record: 10 µM unless noted.
The test system of a further experiment is HCT-116 colon. The note with it: 10 µM unless noted.
A further experiment concerns HCC-2998 colon. The settings on record: 10 µM unless noted.
For another experiment, the system named is KM12 colon. The note with it: 10 µM unless noted.

The structures appear in SMILES notation. About 83,000 compounds went through this panel and 20% of them were active in at least one assay; those are over-represented in the sample as a whole.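 Growth was measured after 48 h exposure to one concentration of compound in 96-well plates. Values under 10 count as active.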 Unmarked numbers belong to inactive results. Calls of active or inactive are those of the source.

`C[C@@H](Oc1cc(-c2cnn(C3CC4(CCCNC4)C3)c2)cnc1N)c1c(Cl)ccc(F)c1Cl` (some centres undefined): the growth in the experiment on SR leukemia is -3.47% (active); with RPMI-8226 leukemia, -0.0926% (active); in the experiment with OVCAR-8 ovarian, 43.4%; in the experiment with OVCAR-5 ovarian, 34.3%; in the experiment with OVCAR-4 ovarian, 37.2%; with SK-OV-3 ovarian it was 78%. For the same molecule, the growth is 48.9% in the experiment with IGROV1 ovarian; 52% with OVCAR-3 ovarian; 30.5% in the experiment with HS 578T breast; 46.1% in the experiment on NCI/ADR-RES ovarian; 20.4% in the experiment on T-47D breast; 73.4% in the experiment with BT-549 breast. The growth with MDA-MB-435 melanoma is 12.6%; in the experiment on SW-620 colon it was -4.07% (active); in the experiment with MCF7 breast, -14.5% (active); in the experiment on HCT-116 colon it was -11.8% (active); in the experiment on HCC-2998 colon, 15.3%.

With `CCOC(=O)c1c(-c2cc(OC)c(OC)c(OC)c2)csc1N`, the growth in the experiment with SR leukemia is 27.2%; in the experiment on RPMI-8226 leukemia, 90.3%; in the experiment with OVCAR-8 ovarian, 106%; in the experiment with OVCAR-5 ovarian it was 101%; in the experiment on OVCAR-4 ovarian, 118%; in the experiment with SK-OV-3 ovarian, 90.9%. Also, the growth in the experiment with IGROV1 ovarian was 84.3%; in the experiment on OVCAR-3 ovarian, 96.4%; in the experiment with HS 578T breast, 104%; in the experiment on NCI/ADR-RES ovarian, 83.8%; in the experiment with T-47D breast it was 94%; in the experiment with BT-549 breast, 117%. In addition, the growth is -1.03% (active) in the experiment with MDA-MB-435 melanoma, 76.6% with SW-620 colon, 78.1% in the experiment on MCF7 breast and 90.4% in the experiment with HCT-116 colon.

Turning to `CC(=O)OCC1O[C@@H]([S-])C(OC(C)=O)[C@H](OC(C)=O)[C@@H]1OC(C)=O.[Au+].c1ccc(CN2[CH-]N(Cc3ccccc3)C(c3ccccc3)=C2c2ccccc2)cc1`, in the experiment on SR leukemia, the growth is -29.1% (active).

As for `O=C1C2CC3C(CC2C(=O)[N]1[Sn]([c]1ccccc1)([c]1ccccc1)[c]1ccccc1)C1(Cl)C(Cl)=C(Cl)C3(Cl)C1(Cl)Cl` (centres undefined), the growth in the experiment with SR leukemia is -50.1% (active); in the experiment on RPMI-8226 leukemia it was -52.3% (active); with OVCAR-8 ovarian, -97.5% (active); with OVCAR-5 ovarian, -100% (active); in the experiment with OVCAR-4 ovarian, -83% (active); in the experiment with SK-OV-3 ovarian, -100% (active). In addition, the growth in the experiment with IGROV1 ovarian is -66.2% (active); in the experiment with OVCAR-3 ovarian it was -97.3% (active); in the experiment with HS 578T breast, -20% (active); in the experiment with NCI/ADR-RES ovarian, -55.5% (active); with T-47D breast it was -50.3% (active); in the experiment on BT-549 breast, -95.3% (active). The growth is -96.4% (active) in the experiment on MDA-MB-435 melanoma; -79.7% (active) in the experiment with SW-620 colon; -64.7% (active) in the experiment on MCF7 breast; -83.9% (active) in the experiment on HCT-116 colon; -82.2% (active) in the experiment with HCC-2998 colon; -91.3% (active) in the experiment with KM12 colon.

On to `Nc1cc(Br)c(-c2nnc(CCC(=O)c3nc4ccccc4[nH]3)o2)c(Br)c1`, for which the growth in the experiment with SR leukemia was 18.5%; with RPMI-8226 leukemia, 79.6%; with OVCAR-8 ovarian, 95.2%; with OVCAR-5 ovarian it was 97.2%; with OVCAR-4 ovarian, 82.4%; with SK-OV-3 ovarian, 81.8%. The growth was 76.8% in the experiment on IGROV1 ovarian; 49.1% in the experiment on OVCAR-3 ovarian; 99.6% with HS 578T breast; 89.6% in the experiment with NCI/ADR-RES ovarian; 72.6% in the experiment with T-47D breast; 40.6% in the experiment with BT-549 breast. Moreover, the growth is 5.71% (active) in the experiment with MDA-MB-435 melanoma; 72.1% with SW-620 colon; 18.9% in the experiment with MCF7 breast; 53.3% with HCT-116 colon; 78% in the experiment with HCC-2998 colon; 69% in the experiment with KM12 colon.

On to `NS(=O)(=O)c1cc(Br)c2c(c1)S(=O)(=O)NCN2`, for which the growth was 88% in the experiment with SR leukemia; 106% in the experiment with RPMI-8226 leukemia; 103% in the experiment on OVCAR-8 ovarian; 112% with OVCAR-5 ovarian; 120% with OVCAR-4 ovarian; 115% in the experiment on SK-OV-3 ovarian. In addition, the growth in the experiment with IGROV1 ovarian is 115%; in the experiment with OVCAR-3 ovarian it was 99.3%; in the experiment on HS 578T breast, 110%; with NCI/ADR-RES ovarian, 135%; with T-47D breast, 102%; in the experiment with BT-549 breast, 108%. The growth was 105% with MDA-MB-435 melanoma; 109% in the experiment on SW-620 colon; 97.4% with MCF7 breast; 108% in the experiment with HCT-116 colon; 96.9% in the experiment with KM12 colon.

Consider `CCOC(=O)C1=C(C)N2C(=NC3=C(CCCC/C3=C\c3cc(OC)c(OC)c(OC)c3)C2c2cc(OC)c(OC)c(OC)c2)S1` (centres undefined), for which the growth is 47.4% with SR leukemia; 32.7% with RPMI-8226 leukemia; 63.6% in the experiment with OVCAR-8 ovarian; 85.6% in the experiment with OVCAR-5 ovarian; 69.3% in the experiment with OVCAR-4 ovarian; 77.8% in the experiment with SK-OV-3 ovarian. Moreover, the growth in the experiment on IGROV1 ovarian is 71.6%; in the experiment on OVCAR-3 ovarian, 64.5%; in the experiment on HS 578T breast, 96.1%; in the experiment on NCI/ADR-RES ovarian it was 62.1%; with T-47D breast it was 45.9%; in the experiment on BT-549 breast it was 55.1%. For the same molecule, the growth was 68.4% with MDA-MB-435 melanoma; 82.5% in the experiment with SW-620 colon; 60.9% in the experiment with MCF7 breast; 68% in the experiment with HCT-116 colon; 85% with HCC-2998 colon; 67.5% in the experiment on KM12 colon.

Regarding `Nc1nc(N)c(C=Nc2ccc(Br)cc2)c(Nc2ccc(Br)cc2)n1`, the growth in the experiment on SR leukemia was 64.2%; with RPMI-8226 leukemia, 113%; in the experiment with OVCAR-8 ovarian, 87.3%; in the experiment with OVCAR-5 ovarian, 79.3%; in the experiment on OVCAR-4 ovarian, 107%; in the experiment with SK-OV-3 ovarian, 104%. The growth with IGROV1 ovarian is 86.3%; with OVCAR-3 ovarian, 149%; in the experiment on HS 578T breast, 80.8%; in the experiment with NCI/ADR-RES ovarian it was 77.6%; with T-47D breast, 76.8%; in the experiment with BT-549 breast, 69.3%. Also, the growth with MDA-MB-435 melanoma is 84.7%; with SW-620 colon it was 99.7%; with MCF7 breast, 72.7%; in the experiment on HCT-116 colon it was 78.5%; in the experiment with HCC-2998 colon it was 83.5%; in the experiment on KM12 colon it was 86.3%.

For `O=C1NC(=O)C(CSc2ccccc2)(c2ccccc2)N1` (centres undefined), the growth in the experiment with SR leukemia is 89.9%; in the experiment with RPMI-8226 leukemia, 100%; with OVCAR-8 ovarian, 99.3%; with OVCAR-5 ovarian it was 107%; in the experiment with OVCAR-4 ovarian, 111%; in the experiment on SK-OV-3 ovarian, 101%. Moreover, the growth in the experiment with IGROV1 ovarian was 80.4%; in the experiment on OVCAR-3 ovarian, 124%; in the experiment on HS 578T breast it was 106%; with NCI/ADR-RES ovarian it was 99.9%; in the experiment with T-47D breast it was 93.4%; in the experiment with BT-549 breast, 100%. The growth was 112% in the experiment with MDA-MB-435 melanoma; 106% in the experiment on SW-620 colon; 101% in the experiment with MCF7 breast; 102% with HCT-116 colon; 96.4% in the experiment with HCC-2998 colon; 113% in the experiment with KM12 colon.

Regarding `COc1cc(/C=C2\C(=O)N(c3c(Cl)cccc3Cl)c3ccccc32)cc(OC)c1O`, the growth with SR leukemia was 3.84% (active); in the experiment on RPMI-8226 leukemia, 12.5%; in the experiment with OVCAR-8 ovarian it was 33.1%; in the experiment with OVCAR-5 ovarian, 89.8%; in the experiment with OVCAR-4 ovarian it was 53.6%; with SK-OV-3 ovarian, 53.7%. The growth in the experiment on IGROV1 ovarian is 6.56% (active); with OVCAR-3 ovarian, 46%; with HS 578T breast it was 39.8%; with NCI/ADR-RES ovarian it was 38.7%; in the experiment on T-47D breast, 51.8%; in the experiment with BT-549 breast it was 33.4%. The growth in the experiment on MDA-MB-435 melanoma is 35.2%; with SW-620 colon, 31.4%; with MCF7 breast it was 25.3%; with HCT-116 colon it was 15.7%; in the experiment with HCC-2998 colon it was 44.6%; with KM12 colon it was 28.4%.

Source of the values: PubChem BioAssay (NCI).
